Source: PubChem BioAssay AID720506 (National Center for Advancing Translational Sciences (NCATS), 2013)
Screen size: about 2,300 compounds; about 95 (4%) were called active. Inconclusive results (about 17%) are left out. This is one part of a sample in which actives are shown more often than they occur. Calls follow the shape of the dose curve; as a rule, active = well fitted activation curve with a large enough effect; inconclusive = small, poorly fitted or top-dose-only effect; inactive = flat fitted curve, though single readings scatter.

Target: D(3) dopamine receptor (Homo sapiens) (UniProt P35462)
Assay: qHTS of D3 Dopamine Receptor Agonist: D3 Dopamine Receptor B-arrestin Agonist Confirmatory Assay; also: nearly all actives have a fitted effect of over 70% in size;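 as to activation: 100% = dopamine control response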
Conditions: DiscoveRx D3 beta-arrestin cells, luminescence, 90 min; series mostly up to 76.9 µM; activation: at the top concentration
From the text: D3 DARs represent a very important target for the treatment of several neuropsychiatric disorders. Indeed, one of the most promising therapeutic applications for the D3 DAR is in the area of addiction and related disorders. […] These findings have been observed with a number of addictive substances including cocaine, amphetamine, nicotine, and alcohol. […] Increased D3 DAR activity can thus lead to neuroprotective and neurorestorative actions in the CNS. […] This assay is used to confirm the activity of the identified D3 dopamine receptor agonist. Activation is the desired outcome for this assay. NIH Molecular Libraries Probe Production Centers Network [MLPCN] NIH Chemical Genomics Center [NCGC] MLPCN Grant: NS064831 Assay Submitter (PI): David Sibley
Freshly passaged DiscoveRx D3 cells are plated in 1536 well white, solid bottom plates at a density of 1500 cells/well in 3microl of complete media. After an overnight incubation at 37 degrees C in 5% CO2, cells are loaded with 23nl of test compound from the compound library (as well as dopamine controls) using a 1536 pintool and incubated at 37 degrees C for 90 minutes. Two microliters of DiscoveRx reagent is then added to all cells, and they are incubated for an additional 30 - 60 minutes at room temperature. Following incubation, luminescence is measured on a ViewLux CCD-based luminometer reader using a 20 sec exposure time.
Potency is read from the fitted curve at half-maximal effect.

Chain of D(3) dopamine receptor (Homo sapiens) (P35462 whole entry, looked up): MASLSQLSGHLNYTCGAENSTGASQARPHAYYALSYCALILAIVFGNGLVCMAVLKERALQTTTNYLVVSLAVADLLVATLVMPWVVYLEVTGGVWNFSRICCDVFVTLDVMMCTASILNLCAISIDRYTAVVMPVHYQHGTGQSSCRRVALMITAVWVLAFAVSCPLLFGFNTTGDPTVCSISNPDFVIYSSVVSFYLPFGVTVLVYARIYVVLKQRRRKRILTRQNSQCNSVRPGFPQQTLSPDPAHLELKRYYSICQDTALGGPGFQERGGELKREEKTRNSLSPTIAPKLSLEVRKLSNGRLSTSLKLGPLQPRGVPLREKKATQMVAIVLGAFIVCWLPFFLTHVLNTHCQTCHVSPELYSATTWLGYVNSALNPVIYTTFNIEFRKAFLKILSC

Row | SMILES | activation | Potency
1 | CC(CCc1ccccc1)NCC(O)c1cccc([N+](=O)[O-])c1 (stereo unspecified) | -0.828% (inactive) | 
2 | Cc1c(C(=O)Nc2cccc(-c3nnc4n3CCCCC4)c2)oc2ccccc12 | -0.331% (inactive) | 
3 | O=C(c1ccc2c(c1)OCCO2)C1CCN(S(=O)(=O)c2cccc(F)c2)CC1 | -8.28% (inactive) | 
4 | O=C(CN1CCN(S(=O)(=O)c2cc(Cl)ccc2Cl)CC1)c1ccc(O)c(O)c1 |  | 35.5 µM (active)
5 | O=C(CNCc1cccs1)Nc1cc(S(=O)(=O)N2CCCC2)ccc1Cl |  | 17.8 µM (active)
6 | CCC(=O)Nc1ccc(C(=O)N2CCN(C(=O)c3ccco3)CC2)cc1 | -6.56% (inactive) | 
7 | CC(C)c1ccc2c(c1)c(SC(C)(C)C)c(CC(C)(C)C(=O)O)n2Cc1ccc(Cl)cc1 | 29% (inactive) | 
8 | CCCN(CC(=O)Nc1ccccc1C)C(=O)c1ccc2[nH]c3c(c2c1)CC(C)CC3 (stereo unspecified) | -0.304% (inactive) | 
9 | O=C(CCN1CCN(C/C=C/c2ccccc2)CC1)Nc1ccccc1Cl | 20% (inactive) | 
10 | CC1(C)CC(=O)C=C(c2ccc3ncccc3c2)C1 | -3.23% (inactive) | 
11 | CCn1c(=O)cc(OCC(=O)NCCCN2CCN(c3cccc(Cl)c3)CC2)c2ccccc21 | -0.221% (inactive) | 
12 | CCOC(=O)[C@H]1[C@H]2COc3ccc(C)cc3[C@@H]2N2C(=O)CN(Cc3ccc(F)cc3)C(=O)[C@@]12C | -4.45% (inactive) | 
13 | O=C(Cc1csc(Nc2nc(=S)[nH]c3ccccc23)n1)NCCCN1CCN(c2cccc(Cl)c2)CC1 | -8.61% (inactive) | 
14 | COc1cccc(OC)c1OCCN1CCN(C(=O)c2ccco2)CC1 |  | 0.631 µM (active)
15 | OC(COCc1ccco1)CN1CCN(c2ccccc2)CC1 (stereo unspecified) | -3.53% (inactive) | 
16 | COc1cccc(NC(=O)C2CCCN(c3ncnc4c3nc3n4CCCCC3)C2)c1 (stereo unspecified) | -5.52% (inactive) | 

Row | SMILES | activation | Potency
17 | Cc1cc(C)n2nc(C(=O)N3CCN(Cc4ccc5c(c4)OCO5)CC3)nc2n1 | 3% (inactive) | 
18 | OC(COc1cccc2ccccc12)CN1CCN(c2ccccn2)CC1 (stereo unspecified) |  | 8.91 µM (active)
19 | O=c1oc(-c2ccccc2NS(=O)(=O)c2ccc(Cl)cc2)nc2ccccc12 | -0.248% (inactive) | 
20 | Cc1cc(C)c(/C=C2\C(=O)Nc3ccccc32)[nH]1 | -20.8% (inactive) | 
21 | O=C(c1c(Cl)cccc1Cl)N1CCN(c2cccc3[nH]ccc23)CC1 | 15% (inactive) | 
22 | COC(c1ccccc1)c1nnc(CCC(=O)N2CCN(CCOc3ccccc3)CC2)o1 (stereo unspecified) |  | 2.82 µM (active)
23 | O=C(CSC1CC(=O)N(CCc2ccccc2)C1=O)Nc1ccc(Cl)cc1 (stereo unspecified) | -1.08% (inactive) | 
24 | Cc1cccc(OCC(=O)NCC(=O)N/N=C/c2ccc(N(C)C)cc2)c1 | -8.89% (inactive) | 
25 | O=C(C1CC(=O)N(c2ccc(F)cc2)C1)N1CCN(c2ccccc2)CC1 (stereo unspecified) | -1.88% (inactive) | 
26 | CN1CCN(S(=O)(=O)c2cccc(C(=O)Nc3sccc3C#N)c2)CC1 | 6.9% (inactive) | 
27 | CCn1cc(C(=O)N2CCN(Cc3ccc4c(c3)OCO4)CC2)c2cc(OC)c(OC)cc2c1=O | 8.46% (inactive) | 
28 | COc1ccc(C2NC(=O)C(=O)/C2=C(\O)c2ccc(Cl)cc2)cc1OC (stereo unspecified) | -9.76% (inactive) | 
29 | O=C(c1c(F)cccc1F)N1CCN(S(=O)(=O)c2ccc3c(c2)OCCO3)CC1 | 0.221% (inactive) | 
30 | O=C(NC1CCCCC1)c1ccc2c(=O)n(CC3CCCO3)c(=O)[nH]c2c1 (stereo unspecified) | 5.22% (inactive) | 
31 | O=C(CCCn1c(=O)[nH]c2cc(Cl)ccc2c1=O)NCCN1CCN(c2ccccc2)CC1 | -3.42% (inactive) | 
